# “And” between values parts separate entries of the source, which are not always exact repeats. Identical values can stand only once. More than one record can exist for a structure, and the calls need not agree. The source made the active and inactive calls.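 The calls were made as follows, unless noted: active = normalized viability below 100% at a tested concentration; inactive = the rest.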
# Key:
# [1] = phospholipid biosynthesis inhibitors in animal cells, primary screen, cell-based, LOPAC library, screen 4 (AID 1347384; call rule not given here); settings: phospholipid biosynthesis inhibition screen, at 10 µM
# [2] = modifiers of HSF1 nuclear foci, imaging, Selleck Cancer Library (AID 1347162; in the data active = plate-normalised HSF1 focus index below about 0.46); settings: human cells, at 10 µM; SSMD: measured here: HSF1 foci SSMD mean; cell count: measured here: cell number; plate-normalised HSF1 focus index: stronger effect = lower value
# [3] = ovarian cancer cell viability with rucaparib, profiling panel, oncology-focused library, rucaparib conditional (AID 1508598); settings: patient-derived ovarian cancer cells, CellTiter-Glo viability, 144 h, stronger effect = lower value
smiles,measurement,setting,value
Cc1cc(Nc2ncc3cc(-c4c(Cl)cccc4Cl)c(=O)n(C)c3n2)ccc1F,outcome,[1],inactive
c1ccc(-c2cnn3cc(-c4ccc(OCCN5CCOCC5)cc4)cnc23)cc1,outcome,[1],inactive
CC[N+](CC)(CC)CC,outcome,[1],inactive
CC(=O)O[C@H]1CC2(C)[C@@H](C[C@@H](O)[C@H]3[C@@]4(C)CC[C@@H](O)[C@@H](C)[C@@H]4CC[C@@]32C)/C1=C(/CCC=C(C)C)C(=O)O (some centres undefined),outcome,[1],inactive
COc1c/c(=C2/C=c3ccccc3=N2)[nH]/c1=C\c1[nH]c(C)cc1C,SSMD,[2],-6.15
same,cell count,[2],7490
same,plate-normalised HSF1 focus index,[2],0.614 (inactive)
NC(=NCCC[C@H](N)C(=O)O)N[N+](=O)O,SSMD,[2],2.98
same,cell count,[2],7230
same,plate-normalised HSF1 focus index,[2],1.18 (inactive)
C[N+]1(C)CCC(OC(=O)C(c2ccccc2)c2ccccc2)CC1,outcome,[1],inactive
Nc1cc2c(ncn2CCOCP(=O)(O)O)c(=O)[nH]1,outcome,[1],inactive
C=CC1=C(C)c2cc3[nH]c(cc4nc(cc5[nH]c(cc1n2)c(C)c5CCC(=O)O)C(CCC(=O)O)=C4C)c(C)c3C=C,outcome,[1],inactive
N[C@H](C(=O)O)[C@H](O)c1ccc(O)c(O)c1,outcome,[1],inactive
CO/N=C(\C(=O)N[C@@H]1C(=O)N2C(C(=O)O)=C(CSc3nc(=O)c(=O)[nH]n3C)CSC12)c1csc(N)n1 (some centres undefined),outcome,[1],inactive
C[N+](C)(C)CCOP(=O)(O)OP(=O)(O)OC[C@H]1O[C@@H](n2ccc(N)nc2=O)C(O)[C@H]1O (some centres undefined),outcome,[1],inactive
COCCNC(=O)COc1ccc(OCCNC[C@H](O)COc2ccccc2)cc1,outcome,[1],inactive
CCCCCc1ccc(/C=C/[C@H](O)[C@@H](CO)NC)cc1,SSMD,[2],1.63
same,cell count,[2],6120
same,plate-normalised HSF1 focus index,[2],1.1 (inactive)
O=CN(O)CCCP(=O)(O)O,outcome,[1],inactive
O.O.[NH2-].[NH2-].[NH2-].[NH2-].[NH2-].[NH2-].[NH2-].[NH2-].[NH2-].[NH2-].[NH2-].[NH2-].[NH2-].[NH2-].[Ru+4].[Ru+5].[Ru+5],outcome,[1],inactive
CCOC(=O)CN1C(=O)c2ccc3c4c(ccc(c24)C1=O)C(=O)N(CC(=O)OCC)C3=O,outcome,[1],inactive
O=C(O)C1=CS[C@@H]2/C(=C\c3cnc4n3CCOC4)C(=O)N12,outcome,[1],inactive
N#CC[C@@H](C1CCCC1)n1cc(-c2ncnc3[nH]ccc23)cn1,SSMD,[2],2.05
same,cell count,[2],7030
same,plate-normalised HSF1 focus index,[2],1.12 (inactive)
same,viability,"[3]; at 0.000305 µM, OCI-C5x cells, with rucaparib 10 µM, 100% = cells with rucaparib alone",113% (inactive) and 107% (inactive)
same,viability,"[3]; at 0.000305 µM, OCI-C5x cells, without rucaparib",113% (inactive) and 115% (inactive)
same,viability,"[3]; at 0.000305 µM, OCI-P5x cells, with rucaparib 20 µM, 100% = cells with rucaparib alone",90.3% (active) and 57.2% (active)
same,viability,"[3]; at 0.000305 µM, OCI-P5x cells, without rucaparib",67.6% (active) and 15.7% (active)
same,viability,"[3]; at 0.00122 µM, OCI-C5x cells, with rucaparib 10 µM, 100% = cells with rucaparib alone",104% (inactive) and 71.4% (active)
same,viability,"[3]; at 0.00122 µM, OCI-C5x cells, without rucaparib",116% (inactive) and 58.3% (active)
same,viability,"[3]; at 0.00122 µM, OCI-P5x cells, with rucaparib 20 µM, 100% = cells with rucaparib alone",75.9% (active) and 50.4% (active)
same,viability,"[3]; at 0.00122 µM, OCI-P5x cells, without rucaparib",29.2% (active) and 17% (active)
same,viability,"[3]; at 0.00488 µM, OCI-C5x cells, with rucaparib 10 µM, 100% = cells with rucaparib alone",115% (inactive) and 102% (inactive)
same,viability,"[3]; at 0.00488 µM, OCI-C5x cells, without rucaparib",114% (inactive) and 116% (inactive)
same,viability,"[3]; at 0.00488 µM, OCI-P5x cells, with rucaparib 20 µM, 100% = cells with rucaparib alone",107% (inactive) and 105% (inactive)
same,viability,"[3]; at 0.00488 µM, OCI-P5x cells, without rucaparib",106% (inactive) and 105% (inactive)
same,viability,"[3]; at 0.0195 µM, OCI-C5x cells, with rucaparib 10 µM, 100% = cells with rucaparib alone",109% (inactive) and 100% (inactive)
same,viability,"[3]; at 0.0195 µM, OCI-C5x cells, without rucaparib",99.4% (active) and 104% (inactive)
same,viability,"[3]; at 0.0195 µM, OCI-P5x cells, with rucaparib 20 µM, 100% = cells with rucaparib alone",99.9% (active) and 99.8% (active)
same,viability,"[3]; at 0.0195 µM, OCI-P5x cells, without rucaparib",99.4% (active) and 104% (inactive)
same,viability,"[3]; at 0.0781 µM, OCI-C5x cells, with rucaparib 10 µM, 100% = cells with rucaparib alone",112% (inactive) and 100% (inactive)
same,viability,"[3]; at 0.0781 µM, OCI-C5x cells, without rucaparib",113% (inactive) and 109% (inactive)
same,viability,"[3]; at 0.0781 µM, OCI-P5x cells, with rucaparib 20 µM, 100% = cells with rucaparib alone",100% (inactive) and 96.9% (active)
same,viability,"[3]; at 0.0781 µM, OCI-P5x cells, without rucaparib",101% (inactive) and 102% (inactive)
same,viability,"[3]; at 0.313 µM, OCI-C5x cells, with rucaparib 10 µM, 100% = cells with rucaparib alone",105% (inactive) and 98.1% (active)
same,viability,"[3]; at 0.313 µM, OCI-C5x cells, without rucaparib",106% (inactive) and 111% (inactive)
same,viability,"[3]; at 0.313 µM, OCI-P5x cells, with rucaparib 20 µM, 100% = cells with rucaparib alone",100% (inactive) and 90.7% (active)
same,viability,"[3]; at 0.313 µM, OCI-P5x cells, without rucaparib",96.4% (active) and 98.4% (active)
same,viability,"[3]; at 1.25 µM, OCI-C5x cells, with rucaparib 10 µM, 100% = cells with rucaparib alone",117% (inactive) and 101% (inactive)
same,viability,"[3]; at 1.25 µM, OCI-C5x cells, without rucaparib",108% (inactive) and 109% (inactive)
same,viability,"[3]; at 1.25 µM, OCI-P5x cells, with rucaparib 20 µM, 100% = cells with rucaparib alone",97.5% (active) and 88.1% (active)
same,viability,"[3]; at 1.25 µM, OCI-P5x cells, without rucaparib",96% (active) and 91.3% (active)
same,viability,"[3]; at 5 µM, OCI-C5x cells, with rucaparib 10 µM, 100% = cells with rucaparib alone",133% (inactive) and 122% (inactive)
same,viability,"[3]; at 5 µM, OCI-C5x cells, without rucaparib",115% (inactive) and 130% (inactive)
same,viability,"[3]; at 5 µM, OCI-P5x cells, with rucaparib 20 µM, 100% = cells with rucaparib alone",83.7% (active) and 82.4% (active)
same,viability,"[3]; at 5 µM, OCI-P5x cells, without rucaparib",86.9% (active) and 86.2% (active)

# Source: PubChem BioAssay
